Test results reported in PubChem BioAssay AID1159580 (chemical genetic matrix, 2015).
About 2,000 (36%) of roughly 5,500 compounds were called active. Inconclusive results (about 18%) are left out. No stated cut-off is given here; in the data, active means normalized growth mostly below about 0.91 (no sharp cut-off); inconclusive means no clear call, values can overlap the other calls; inactive means mostly above about 0.92. The list shows a part of the results.

Assay: chemical genetic growth profiling, strain panel (AID 1159580);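 further: tested at 20 µM; growth read once vehicle control cultures reached saturation at 30 °C; 1 = growth at the plate median or of vehicle wells; lower values mean less growth of the strain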
Details: S. cerevisiae deletion strains, growth OD

Measured: normalized growth

CC(C)Oc1cccnc1N(C)C1CCN(Cc2ccccc2)CC1
inactive: locus YAL013W, strain DEP1, active compounds read low 1.02 | locus YAL040C, strain CLN3, active compounds read low 0.983 | locus YCL061C, strain MRC1 (second series), active compounds read low 1 | locus YDR363W, strain ESC2, active compounds read low 1 | locus YER002W, strain NOP16, active compounds read low 0.967 | locus YJR075W, strain HOC1, active compounds read low 1.01 | locus YMR307W, strain GAS1, active compounds read low 1.03 | locus YNL128W, strain TEP1, active compounds read low 1.01 | locus YNL175C, strain NOP13, active compounds read low 0.991 | locus YNL197C, strain WHI3, active compounds read low 0.991 | locus YNL224C, strain SQS1, active compounds read low 1 | locus YNL322C, strain KRE1, active compounds read low 1.01 | locus YOR083W, strain WHI5 (second series), active compounds read low 0.976 | locus YPL055C, strain LGE1, active compounds read low 1 | locus YPL241C, strain CIN2, active compounds read low 1.01
